Assay results reported in PubChem BioAssay (Tox21).
Results filed as inconclusive are left out. Entries that show only a call come without a potency. Calls of active or inactive are those of the source. Unless noted, the call rests on the fitted dose curve; in most records, active means well fitted curve in the direction sought with a large enough effect in the repeat runs; inconclusive means weak or mixed curves; inactive means no such curve, though single readings can be large; an effect the other way counts as inactive or inconclusive.

How the values were obtained:
[1] = qHTS assay to identify small molecule agonists of the peroxisome proliferator-activated receptor delta (PPARd) signaling pathway - cell viability counter screen (AID 743211); further: nearly all actives have a fitted effect of over 55% in size; further: potency means the concentration at half of the fitted maximal effect
Summary of the method: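 Viability was measured as CellTiter-Glo luminescence (30 min, room temperature) in the same wells as the beta-lactamase readout. GeneBLAzer PPARd UAS-bla HEK293H cells received compound after 5 h plating and were incubated 17 h at 37 C.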

[2] = biological target: Peroxisome proliferator-activated receptor delta (Homo sapiens) (UniProt Q03181); test: qHTS assay to identify small molecule agonists of the peroxisome proliferator-activated receptor delta (PPARd) signaling pathway (AID 743212; calls by dose curve)
Sequence of Peroxisome proliferator-activated receptor delta (Homo sapiens) (Q03181 whole entry, looked up): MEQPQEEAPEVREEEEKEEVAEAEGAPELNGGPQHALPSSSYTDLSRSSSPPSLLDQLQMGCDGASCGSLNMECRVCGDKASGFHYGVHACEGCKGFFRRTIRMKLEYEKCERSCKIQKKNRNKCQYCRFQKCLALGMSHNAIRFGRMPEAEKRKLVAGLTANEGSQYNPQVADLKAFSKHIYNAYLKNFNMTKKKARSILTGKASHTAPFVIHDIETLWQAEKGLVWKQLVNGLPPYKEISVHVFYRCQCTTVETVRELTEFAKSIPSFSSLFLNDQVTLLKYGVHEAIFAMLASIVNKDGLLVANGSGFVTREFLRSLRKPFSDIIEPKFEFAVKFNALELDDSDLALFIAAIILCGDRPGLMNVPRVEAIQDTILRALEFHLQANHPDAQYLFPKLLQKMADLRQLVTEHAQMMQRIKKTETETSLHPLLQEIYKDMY
Summary of the method: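 GeneBLAzer PPARd UAS-bla HEK293H cells (beta-lactamase reporter under UAS control), plated and rested 5 h at 37 C, then exposed to compounds in DMSO at 37 C; LiveBLAzer B/G FRET substrate added, 2 h room temperature, fluorescence read.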

[3] = qHTS assay to identify small molecule antagonists of the peroxisome proliferator-activated receptor delta (PPARd) signaling pathway - cell viability counter screen (AID 743213); further: nearly all actives have a fitted effect of over 50% in size; further: potency means the concentration at half of the fitted maximal effect
Summary of the method: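 HEK293H cells with the PPARd UAS-bla reporter, co-treated 17 h at 37 C with compounds and L165041 (300 nM final), were lysed with CellTiter-Glo. Luminescence indicated viable cell content.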

[4] = biological target: Peroxisome proliferator-activated receptor delta (Homo sapiens) (UniProt Q03181); test: qHTS assay to identify small molecule antagonists of the peroxisome proliferator-activated receptor delta (PPARd) signaling pathway (AID 743215; active means well fitted inhibition curve with a large enough effect in the signal ratio in the repeat runs, not every such curve was filed as active; the % refers to the signal ratio;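 further: cells stimulated with agonist L165041 at 300 nM final during compound exposure; series mostly up to about 62 µM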)
Summary of the method: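 With L165041 present at 300 nM final, compounds were incubated 17 h at 37 C on PPARd UAS-bla HEK293H cells. A FRET-based beta-lactamase substrate was then applied for 2 h at room temperature and fluorescence intensity recorded.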

[5] = biological target: Bile acid receptor (Homo sapiens) (UniProt Q96RI1); test: qHTS assay to identify small molecule antagonists of the farnesoid-X-receptor (FXR) signaling pathway (AID 743217; active means well fitted inhibition curve with a large enough effect in the signal ratio in the repeat runs, not every such curve was filed as active; the % refers to the signal ratio)
Sequence of Bile acid receptor (Homo sapiens) (Q96RI1 whole entry, looked up): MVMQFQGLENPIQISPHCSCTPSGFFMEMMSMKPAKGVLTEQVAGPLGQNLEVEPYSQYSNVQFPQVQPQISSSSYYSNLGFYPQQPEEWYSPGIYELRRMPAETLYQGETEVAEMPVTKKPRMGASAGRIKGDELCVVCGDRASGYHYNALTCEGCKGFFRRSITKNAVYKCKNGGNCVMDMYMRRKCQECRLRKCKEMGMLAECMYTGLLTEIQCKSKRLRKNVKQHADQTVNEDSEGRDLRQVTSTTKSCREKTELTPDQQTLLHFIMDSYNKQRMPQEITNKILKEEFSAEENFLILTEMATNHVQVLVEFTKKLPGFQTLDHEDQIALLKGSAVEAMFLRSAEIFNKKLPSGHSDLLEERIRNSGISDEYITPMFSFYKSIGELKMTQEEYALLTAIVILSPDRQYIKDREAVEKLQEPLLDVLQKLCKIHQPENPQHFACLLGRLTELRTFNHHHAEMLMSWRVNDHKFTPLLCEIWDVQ
Summary of the method: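 In this cell-based antagonist screen, inhibition of CDCA-driven (50 uM final) UAS-beta-lactamase expression in HEK 293T cells was measured by FRET fluorescence following 16 h compound exposure at 37 °C.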

[6] = qHTS assay to identify small molecule agonists of the farnesoid-X-receptor (FXR) signaling pathway - cell viability counter screen (AID 743218); further: nearly all actives have a fitted effect of over 45% in size; further: potency means the concentration at half of the fitted maximal effect
Summary of the method: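 After 16 h at 37 C with test compounds, FXR-bla HEK 293T cells were given LiveBLAzer B/G substrate for 2 h at RT and then CellTiter-Glo; luminescence was taken after 30 min.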

[7] = biological target: Bile acid receptor (Homo sapiens) (UniProt Q96RI1); test: qHTS assay to identify small molecule agonists of the farnesoid-X-receptor (FXR) signaling pathway (AID 743220; active means well fitted activation curve with a large enough effect in the signal ratio in the repeat runs, not every such curve was filed as active; the % refers to the signal ratio)
Summary of the method: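 Beta-lactamase reporter under UAS control in GeneBLAzer FXR HEK 293T cells (5000/well) measured with LiveBLAzer FRET substrate after 2 h at room temperature. Compound exposure lasted 16 h at 37C.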

[8] = qHTS assay to identify small molecule antagonists of the farnesoid-X-receptor (FXR) signaling pathway - cell viability counter screen (AID 743221; active means well fitted cell-killing curve with a large enough effect in the repeat runs, not every such curve was filed as active; further: nearly all actives have a fitted effect of over 50% in size; further: potency means the concentration at half of the fitted maximal effect)
Summary of the method: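 Cytotoxicity counter screen run in the FXR-bla reporter wells: HEK 293T cells exposed to compound with 50 uM (final) chenodeoxycholic acid for 16 h, 37 C, then viability measured by CellTiter-Glo luminescence after 30 min, room temperature.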

[9] = biological target: Vitamin D3 receptor (Homo sapiens) (UniProt P11473); test: qHTS assay to identify small molecule agonists of the vitamin D receptor (VDR) signaling pathway (AID 743222; calls by dose curve)
Sequence of Vitamin D3 receptor (Homo sapiens) (P11473 whole entry, looked up): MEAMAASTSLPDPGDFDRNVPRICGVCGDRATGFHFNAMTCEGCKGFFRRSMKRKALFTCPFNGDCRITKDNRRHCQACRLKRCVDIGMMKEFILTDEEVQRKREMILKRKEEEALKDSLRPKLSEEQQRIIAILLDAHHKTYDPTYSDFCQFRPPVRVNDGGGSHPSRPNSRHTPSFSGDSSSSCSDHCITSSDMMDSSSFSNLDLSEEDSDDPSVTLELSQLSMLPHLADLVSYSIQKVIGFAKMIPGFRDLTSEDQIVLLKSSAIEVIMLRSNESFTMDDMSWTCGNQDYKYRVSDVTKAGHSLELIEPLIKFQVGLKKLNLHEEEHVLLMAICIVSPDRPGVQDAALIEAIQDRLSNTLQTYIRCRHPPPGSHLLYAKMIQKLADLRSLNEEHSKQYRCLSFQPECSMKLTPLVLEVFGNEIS
Summary of the method: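 VDR-bla cells were seeded, left 4 h, treated with compounds in DMSO for 16 h, incubated 2 h at RT with B/G FRET substrate, and read for fluorescence.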

[10] = biological target: Vitamin D3 receptor (Homo sapiens) (UniProt P11473); test: qHTS assay to identify small molecule antagonists of the vitamin D receptor (VDR) signaling pathway (AID 743223; active means well fitted inhibition curve with a large enough effect in the signal ratio in the repeat runs, not every such curve was filed as active; the % refers to the signal ratio)
Summary of the method: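 Antagonist mode: compound added to VDR-bla cells alongside agonist 1alpha,25-dihydroxyvitamin D3 (3 nM final), incubation 16 h at 37C. Read-out is LiveBLAzer FRET fluorescence, 2 h at room temperature.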

[11] = qHTS assay to identify small molecule agonists of the vitamin D receptor (VDR) signaling pathway - cell viability counter screen (AID 743224); further: nearly all actives have a fitted effect of over 50% in size; further: potency means the concentration at half of the fitted maximal effect
Summary of the method: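 Here cell health was gauged by luminescent ATP detection (CellTiter-Glo, 30 min RT) in VDR-bla cells that had been incubated with test compounds for 16 h at 37C and 5% CO2.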

[12] = qHTS assay to identify small molecule antagonists of the vitamin D receptor (VDR) signaling pathway - cell viability counter screen (AID 743225); further: nearly all actives have a fitted effect of over 50% in size; further: potency means the concentration at half of the fitted maximal effect
Summary of the method: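 Cytotoxicity counter screen read by CellTiter-Glo luminescence (30 min, room temperature) in the same wells as the VDR-bla antagonist readout. HEK 293T VDR-UAS-bla cells had 16 h at 37C with compound and 3 nM (final) 1-alpha,25-dihydroxyvitamin D3, then 2 h with FRET substrate.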

[13] = qHTS assay to identify small molecule agonists of the NFkB signaling pathway - cell viability counter screen (AID 1159515; calls by dose curve; further: nearly all actives have a fitted effect of over 55% in size; further: potency means the concentration at half of the fitted maximal effect)
Summary of the method: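 5 hr compound treatment of NFkB-bla ME-180 cells (2,000/well, seeded overnight beforehand), followed by reporter substrate for 1.5 hr. CellTiter-Glo added afterward; luminescence after 30 min RT.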

[14] = qHTS assay to identify small molecule agonists of the endoplasmic reticulum stress response signaling pathway - cell viability counter screen (AID 1159517; calls by dose curve; further: nearly all actives have a fitted effect of over 50% in size; further: potency means the concentration at half of the fitted maximal effect)
Summary of the method: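 Luminescence readout: CellTiter-Glo, 30 min RT, same wells as the ESRE-bla reporter read. HeLa ESRE-bla, 1,500 cells/well, o/n 37 C; cpd 5 hr 37 C/5% CO2.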

[15] = qHTS assay to identify small molecule antagonists of the retinoid-related orphan receptor gamma (ROR-gamma) signaling pathway - cell viability counter screen (AID 1159520); further: nearly all actives have a fitted effect of over 50% in size; further: potency means the concentration at half of the fitted maximal effect
Summary of the method: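 Tet-on ROR gamma CHO cells (1,000/well) were plated 4 hr, given compounds in DMSO for 2 hr at 37 C, then induced with 1 uM final doxycycline for 16 hr. Viability was read as ATP by CellTiter-Glo luminescence after 30 min.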

[16] = qHTS assay to identify small molecule agonists of the AP-1 signaling pathway - cell viability counter screen (AID 1159525; calls by dose curve; further: nearly all actives have a fitted effect of over 55% in size; further: potency means the concentration at half of the fitted maximal effect)
Summary of the method: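 ME-180 AP-1-bla, 2500 cells/well, Opti-MEM + 0.5% dialyzed FBS; overnight 37 °C; cpd 15-pt titration, 5 h 37 °C; CellTiter-Glo 30 min RT; luminescence read; normalised to TOAB and DMSO controls.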

[17] = biological target: Retinoic acid receptor RXR-alpha (Homo sapiens) (UniProt P19793); test: qHTS assay to identify small molecule agonists of the RXR signaling pathway (AID 1159527; calls by dose curve; further: nearly all actives have a fitted effect of over 35% in size)
Sequence of Retinoic acid receptor RXR-alpha (Homo sapiens) (P19793 whole entry, looked up): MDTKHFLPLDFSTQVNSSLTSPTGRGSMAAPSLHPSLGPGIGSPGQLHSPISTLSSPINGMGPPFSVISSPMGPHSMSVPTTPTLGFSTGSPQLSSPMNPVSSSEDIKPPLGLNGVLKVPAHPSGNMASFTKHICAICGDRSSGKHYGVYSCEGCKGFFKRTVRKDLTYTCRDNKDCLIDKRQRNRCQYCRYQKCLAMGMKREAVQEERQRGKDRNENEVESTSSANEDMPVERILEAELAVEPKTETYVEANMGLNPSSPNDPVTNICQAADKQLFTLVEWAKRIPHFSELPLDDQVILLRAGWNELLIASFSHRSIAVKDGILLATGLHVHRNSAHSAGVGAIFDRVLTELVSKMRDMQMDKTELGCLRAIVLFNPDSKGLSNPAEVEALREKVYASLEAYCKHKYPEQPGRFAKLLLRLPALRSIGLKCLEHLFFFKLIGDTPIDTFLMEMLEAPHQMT
Summary of the method: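 Agonist-mode beta-lactamase reporter assay: HEK 293T RXR-alpha-UAS-bla cells treated 16 hr at 37 C with compounds, 9-cis retinoic acid as positive control. LiveBLAzer FRET substrate, 405 nm excitation, 460/530 nm emission.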

[18] = biological target: Nuclear receptor ROR-gamma (Homo sapiens) (UniProt P51449); test: qHTS assay to identify small molecule antagonists of the retinoid-related orphan receptor gamma (ROR-gamma) signaling pathway (AID 1159521; further: nearly all actives have a fitted effect of over 50% in size; further: potency means the concentration at half of the fitted maximal effect)
Summary of the method: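 Antagonist read-out: drop in luminescence (ONE-Glo) from an RORE-LUC reporter in CHO cells with doxycycline-inducible ROR-gamma; 2 hr compound pretreatment, 1 uM doxycycline, 16 hr incubation at 37 C.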

[19] = qHTS assay to identify small molecule agonists of the AP-1 signaling pathway (AID 1159526; calls by dose curve; further: potency means the concentration at half of the fitted maximal effect)

SMILES	Potency [1]	Potency [2]	Potency [3]	Potency [4]	Potency [5]	Potency [6]	Potency [7]	Potency [8]	Potency [9]	Potency [10]	Potency [11]	Potency [12]	Potency [13]	Potency [14]	Potency [15]	Potency [16]	Potency [17]	Potency [18]	Potency [19]
CC(C)(C)C(=O)OCOC(=O)[C@@H]1N2C(=O)[C@@H](NC(=O)[C@H](N)c3ccccc3)[C@H]2SC1(C)C	inactive	inactive	inactive	inactive	inactive	inactive	inactive	inactive	inactive	inactive	inactive	inactive	inactive	inactive	inactive	inactive	inactive	–	–
CCCN(CCC)C(=O)C(CCC(=O)OCCCN1CCN(CCOC(=O)Cc2c(C)n(C(=O)c3ccc(Cl)cc3)c3ccc(OC)cc23)CC1)NC(=O)c1ccccc1 (stereo not given)	23.7 µM (active)	–	21.1 µM (active)	–	–	16.8 µM (active)	inactive	26.6 µM (active)	–	–	–	26.8 µM (active)	21.3 µM (active)	inactive	inactive	inactive	–	–	–
Clc1ccc2n[nH]nc2c1	inactive	–	inactive	inactive	–	–	–	inactive	inactive	–	inactive	inactive	inactive	inactive	inactive	inactive	–	–	–
CN(C)[C@@H]1C(=O)C(C(N)=O)=C(O)[C@@]2(O)C(=O)C3=C(O)c4c(O)cccc4C[C@H]3C[C@@H]12	inactive	–	inactive	–	–	inactive	–	inactive	–	–	inactive	inactive	inactive	inactive	–	inactive	inactive	13.3 µM (active)	inactive
CCOc1nc2cccc(C(=O)OC(C)OC(=O)OC3CCCCC3)c2n1Cc1ccc(-c2ccccc2-c2nn[nH]n2)cc1 (stereo not given)	17.4 µM (active)	–	17.4 µM (active)	–	–	15.5 µM (active)	inactive	–	–	–	–	19.5 µM (active)	43.6 µM (active)	21.9 µM (active)	24.3 µM (active)	27.5 µM (active)	–	–	–
CC/C(=C(\c1ccc(O)cc1)c1ccc(OCCN(C)C)cc1)c1ccccc1	11 µM (active)	–	21.9 µM (active)	–	–	15.5 µM (active)	–	24.6 µM (active)	–	–	17.4 µM (active)	–	49.1 µM (active)	61.8 µM (active)	34.4 µM (active)	27.6 µM (active)	–	–	–
CC(C)=CCOc1ccc(/C=C/C(=O)c2ccc(OCC=C(C)C)cc2OCC(=O)O)cc1	29.8 µM (active)	–	inactive	–	–	–	–	21.1 µM (active)	inactive	–	–	–	inactive	inactive	inactive	inactive	–	–	–
O=c1cccccc1O	–	inactive	–	–	inactive	inactive	inactive	inactive	–	inactive	–	inactive	inactive	inactive	inactive	inactive	inactive	–	–
O=c1[nH]sc2cc(Cl)ccc12	26.6 µM (active)	–	11.9 µM (active)	–	–	–	inactive	–	–	–	29.8 µM (active)	–	inactive	inactive	26.6 µM (active)	–	–	–	–
Oc1ccc2c(c1)-c1ccccc1C2	–	inactive	inactive	–	inactive	inactive	inactive	inactive	inactive	inactive	inactive	–	inactive	inactive	–	inactive	–	inactive	inactive
CCC1=C[C@@H]2CN(C1)Cc1c([nH]c3ccccc13)[C@@](C(=O)OC)(c1cc3c(cc1OC)N(C)[C@H]1[C@@](O)(C(=O)OC)[C@H](OC(C)=O)[C@]4(CC)C=CCN5CC[C@]31[C@@H]54)C2	29.8 µM (active)	–	–	–	–	26.6 µM (active)	–	–	inactive	–	inactive	inactive	inactive	inactive	inactive	inactive	–	–	0.107 µM (active)
CN(C)[C@@H]1C(=O)C(C(N)=O)=C(O)[C@@]2(O)C(=O)C3=C(O)c4c(O)ccc(Cl)c4[C@@H](O)[C@H]3C[C@@H]12	inactive	–	inactive	–	–	inactive	–	inactive	–	–	inactive	inactive	inactive	inactive	inactive	inactive	–	–	inactive
